Measurements taken from PubChem BioAssay (Tox21).
A number with no mark means an inactive call. The source made the active and inactive calls. The call rests on the fitted dose curve; in most records, active means well fitted curve in the direction sought with a large enough effect in the repeat runs; inconclusive means weak or mixed curves; inactive means flat fitted curve, though single readings scatter.

Experiment: qHTS assay to test for compound auto fluorescence at 590 nm (red) in HEK293 cell free culture (AID 720683)
Details: cell-free medium autofluorescence, Ex540/Em590 red; series mostly up to 91.3 µM
How it was run: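 Tox21 10K library compounds were pinned into cell-free DMEM with 10% FBS and fluorescence was read at excitation 540 nm. Activity is expressed as Rose Bengal sodium equivalency.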
On the % scale 0 is the no-effect control and ±100 the full control effect.

| Structure (SMILES) | outcome | fluorescence, % of fluorescent control |
| --- | --- | --- |
| CCOC(=O)C(C)(C)C | inactive |  |
| CCCCC(CC)C(=O)OC(C)C (stereo not given) | inactive |  |
| CCCCC[Si](OCC)(OCC)OCC | inactive |  |
| CCCCC(=O)N(C)C | inactive |  |
| C[CH2][Ge]([Cl])([CH2]C)[CH2]C | inactive |  |
| Cc1nc([N+](=O)[O-])cn1-c1ccc([N+](=O)[O-])cc1 | inactive |  |
| Cc1cccc(Nc2ccncc2S(=O)(=O)NC(=O)NC(C)C)c1 |  | 0.257% [at 18.6 µM] |
| N#CCCOCCOCCC#N | inactive |  |
| CC(C)COC(=O)CCCCC(=O)OCC(C)C | inactive |  |
| CCc1nccnc1C | inactive |  |
| Cc1ncc([N+](=O)[O-])n1CC(O)CCl (stereo not given) |  | -0.0564% [at 18.6 µM] |
| CCOc1ccc(NC(=O)OC(C)C)cc1OCC | inactive |  |
| COc1cccc2sc(N)nc12 | inactive |  |
| C[C@H](CCC(=O)O)[C@H]1CC[C@H]2[C@@H]3[C@H](O)C[C@@H]4C[C@H](O)CC[C@]4(C)[C@H]3C[C@H](O)[C@]12C | inactive |  |
| NCCc1ccn[nH]1 |  | -0.0073% [at 18.6 µM] |
| O=P(O)(O)OCC(O)CO (stereo not given) | inactive |  |
| CCC1Nc2cc(Cl)c(S(N)(=O)=O)cc2S(=O)(=O)N1 (stereo not given) | inactive |  |
| O=C(/C=C/c1ccccc1)NCCO | inactive |  |

| Structure (SMILES) | outcome | fluorescence, % of fluorescent control |
| --- | --- | --- |
| CCC(C)N (stereo not given) | inactive |  |
| CNC(=O)C(c1ccccc1)c1ccccc1 | inactive |  |
| CCCOCCOCCOCCO | inactive |  |
| O=[Si]=O | inactive |  |
| C=CCOc1c(Br)cc(C(C)(C)c2cc(Br)c(OCC=C)c(Br)c2)cc1Br | inactive |  |
| CCCCOC(=O)[C@@H](C)Oc1ccc(Oc2ccc(C(F)(F)F)cn2)cc1 | inactive |  |
| CCC(C)(CCC(C)C)C(=O)[O-].CCC(C)(CCC(C)C)C(=O)[O-].[Zn+2] (stereo not given) | inactive |  |
| CC(=O)OCC(=O)[C@@]1(O)[C@H](OC(C)=O)C[C@H]2[C@@H]3CCC4=CC(=O)C=C[C@]4(C)[C@@]3(F)[C@@H](O)C[C@@]21C | inactive |  |
| CC(C)COC(=O)COc1ccc(Cl)cc1Cl | inactive |  |
| CC(=O)c1ccc(OCC(=O)N2CCCCC2)cc1 | inactive |  |
| CN=C(NC#N)NCCSCc1csc(N=C(N)N)n1 | inactive |  |
| C[Si]1(C)N[Si](C)(C)N[Si](C)(C)N1 | inactive |  |
| Cc1ccccc1C | inactive |  |
| O=c1cc(O)c(Cl)c[nH]1 | inactive |  |
| CCC(CO)CO | inactive |  |
| COC(/C=C(\C)CCC=C(C)C)OC | inactive |  |
| CC(C)(CO)[C@@H](O)C(=O)NCCCO | inactive |  |

Experiment: qHTS assay to test for compound auto fluorescence at 590 nm (red) in HepG2 cell free culture (AID 720684)
Details: cell-free medium autofluorescence, red 540/590 nm; series mostly up to 91.3 µM
How it was run: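 Measured in medium alone (MEM containing 10% FBS) following pintool addition of compound; emission at 590 nm with 540 nm excitation, referenced to Rose Bengal sodium.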

| Structure (SMILES) | outcome | fluorescence, % of Rose Bengal |
| --- | --- | --- |
| CCOC(=O)C(C)(C)C | inactive |  |
| CCCCC(CC)C(=O)OC(C)C (stereo not given) | inactive |  |
| CCCCC[Si](OCC)(OCC)OCC | inactive |  |
| CCCCC(=O)N(C)C | inactive |  |
| C[CH2][Ge]([Cl])([CH2]C)[CH2]C | inactive |  |
| Cc1nc([N+](=O)[O-])cn1-c1ccc([N+](=O)[O-])cc1 | inactive |  |
| Cc1cccc(Nc2ccncc2S(=O)(=O)NC(=O)NC(C)C)c1 |  | -0.0539% [at 18.6 µM] |
| N#CCCOCCOCCC#N | inactive |  |
| CC(C)COC(=O)CCCCC(=O)OCC(C)C | inactive |  |
| CCc1nccnc1C | inactive |  |
| Cc1ncc([N+](=O)[O-])n1CC(O)CCl (stereo not given) |  | 0.0054% [at 18.6 µM] |
| CCOc1ccc(NC(=O)OC(C)C)cc1OCC | inactive |  |
| COc1cccc2sc(N)nc12 | inactive |  |
| C[C@H](CCC(=O)O)[C@H]1CC[C@H]2[C@@H]3[C@H](O)C[C@@H]4C[C@H](O)CC[C@]4(C)[C@H]3C[C@H](O)[C@]12C | inactive |  |
| NCCc1ccn[nH]1 |  | 0.001% [at 18.6 µM] |
| O=P(O)(O)OCC(O)CO (stereo not given) | inactive |  |
| CCC1Nc2cc(Cl)c(S(N)(=O)=O)cc2S(=O)(=O)N1 (stereo not given) | inactive |  |
| O=C(/C=C/c1ccccc1)NCCO | inactive |  |

| Structure (SMILES) | outcome | fluorescence, % of Rose Bengal |
| --- | --- | --- |
| CCC(C)N (stereo not given) | inactive |  |
| CNC(=O)C(c1ccccc1)c1ccccc1 | inactive |  |
| CCCOCCOCCOCCO | inactive |  |
| O=[Si]=O | inactive |  |
| C=CCOc1c(Br)cc(C(C)(C)c2cc(Br)c(OCC=C)c(Br)c2)cc1Br | inactive |  |
| CCCCOC(=O)[C@@H](C)Oc1ccc(Oc2ccc(C(F)(F)F)cn2)cc1 | inactive |  |
| CCC(C)(CCC(C)C)C(=O)[O-].CCC(C)(CCC(C)C)C(=O)[O-].[Zn+2] (stereo not given) | inactive |  |
| CC(=O)OCC(=O)[C@@]1(O)[C@H](OC(C)=O)C[C@H]2[C@@H]3CCC4=CC(=O)C=C[C@]4(C)[C@@]3(F)[C@@H](O)C[C@@]21C | inactive |  |
| CC(C)COC(=O)COc1ccc(Cl)cc1Cl | inactive |  |
| CC(=O)c1ccc(OCC(=O)N2CCCCC2)cc1 | inactive |  |
| CN=C(NC#N)NCCSCc1csc(N=C(N)N)n1 | inactive |  |
| C[Si]1(C)N[Si](C)(C)N[Si](C)(C)N1 | inactive |  |
| Cc1ccccc1C | inactive |  |
| O=c1cc(O)c(Cl)c[nH]1 | inactive |  |
| CCC(CO)CO | inactive |  |
| COC(/C=C(\C)CCC=C(C)C)OC | inactive |  |
| CC(C)(CO)[C@@H](O)C(=O)NCCCO | inactive |  |
